The source made the active and inactive calls. Rule for the calls: active = hit-call score of the fitted dose curve at least 0.9, where 1 is the maximum; inactive = score below 0.9.

One experiment can be described thus: ATG_M_61_CIS: Attagene CIS-FACTORIAL HepG2 Assay for M61 Transcription Factor (Internal Marker) (AID 2282937). To be noted: HepG2 Attagene CIS-FACTORIAL M61 internal marker reporter; actives raise or lower the signal. An outline of the steps: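 Transfect HepG2 with MRTUs; dose 24 h; isolate RNA; reverse-transcribe with DNase I treatment; PCR-amplify, FAM-label and cut with HpaI for 2 h at 37 C; resolve by CE. Bidirectional fitting against DMSO.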
Regarding `Cc1ccc(N=C=O)cc1N=C=O`, the call was inactive.

With `[As]#[In]`, the compound was classed as inactive.

For the compound `CCCCCCCCOC(=O)c1ccc(C(=O)OCCCCCCCC)c(C(=O)OCCCCCCCC)c1`, the result was inactive.

`CCOC(=O)[C@]1(c2ccccc2)Oc2ccccc2[C@@H]1N`: the compound was classed as inactive.

Regarding `CN(C)C(=O)Nc1ccc(Cl)cc1`, the compound was classed as inactive.

Regarding `Nc1ccc(N=Nc2ccccc2)cc1`, the compound was called inactive.

In the case of `O=P(OCCCl)(OCCCl)OCCCl`, the call was inactive.

With `C=CCc1ccc2c(c1)OCO2`, the compound was called inactive.

Turning to `CC(C)(C)C(O)(CCc1ccc(Cl)cc1)Cn1cncn1` (stereo unspecified), the outcome was inactive.

For `CCC12COCN1COC2`, the outcome was inactive.

In the case of `N#CC(Br)(Br)C(N)=O`, the result was inactive.

Take `COC(=O)c1ccccc1N`: the call was inactive.

For `O=C(N[C@H](c1ccccc1)[C@@H]1CN2CCC1CC2)c1c(Cl)ccc(C(F)(F)F)c1Cl`, the result was inactive.

Regarding `CN(C)c1ccc(C(=O)c2ccc(N(C)C)cc2)cc1`, the compound was classed as inactive.

On to `O=C(Oc1ccc(Br)cc1)N1CCN2CCC1CC2`, for which the result was inactive.

As for `Cc1cc(N=Nc2ccccc2C)ccc1N`, the call was inactive.

For the compound `OCCCl`, the result was inactive.

In the case of `CC(C)COC(=O)c1ccccc1C(=O)OCC(C)C`, the compound was classed as inactive.

With `Clc1ccc(C(c2ccc(Cl)cc2)C(Cl)(Cl)Cl)cc1`, the outcome was inactive.

As to `Clc1ccc(Cl)c(Cl)c1`, the compound was classed as inactive.

Take `O=[N+]([O-])C(Br)(CO)CO`: the compound was called inactive.

In the case of `OCCOCCO`, the outcome was inactive.

As to `Nc1ccc(Cc2ccc(N)cc2)cc1`, the outcome was inactive.

As to `Nc1cc(Cl)cc(C(=O)O)c1Cl`, the call was inactive.

Consider `C1=Cc2cccc3cccc1c23`, for which the compound was classed as inactive.

`ClCCOCCCl`: the compound was classed as inactive.

With `Cc1cccc(N)c1N`, the result was inactive.

As to `CC(C)(O)c1cnn2c(-c3ccc(F)c(-c4c(F)cccc4C#N)c3)cnc2n1`, the compound was classed as inactive.

The nature of the next experiment: ATG_EGR_CIS: Attagene CIS-FACTORIAL HepG2 Assay for human Early Growth Response 1 (EGR1) (AID 2282938). Conditions: HepG2 Attagene CIS-FACTORIAL EGR reporter mRNA; actives raise or lower the signal. An outline of the steps:
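After a 24 h treatment of transiently transfected HepG2 cells, total RNA was reverse-transcribed and reporter sequences PCR-amplified, labelled and run on capillary electrophoresis. Reporters sit under cis-regulatory promoters sensing endogenous factors.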
Take `Cc1ccc(N=C=O)cc1N=C=O`: the compound was classed as inactive.

On to `[As]#[In]`, for which the outcome was inactive.

As for `CCCCCCCCOC(=O)c1ccc(C(=O)OCCCCCCCC)c(C(=O)OCCCCCCCC)c1`, the compound was called inactive.

For `CCOC(=O)[C@]1(c2ccccc2)Oc2ccccc2[C@@H]1N`, the AC50 is 33 µM (active).

Consider `CN(C)C(=O)Nc1ccc(Cl)cc1`, for which the outcome was inactive.

`Nc1ccc(N=Nc2ccccc2)cc1`: the half-maximal activity concentration (AC50) was 50.6 µM (active).

Consider `O=P(OCCCl)(OCCCl)OCCCl`, for which the outcome was inactive.

In the case of `C=CCc1ccc2c(c1)OCO2`, the compound was called inactive.

With `CC(C)(C)C(O)(CCc1ccc(Cl)cc1)Cn1cncn1` (stereo unspecified), the call was inactive.

In the case of `CCC12COCN1COC2`, the compound was classed as inactive.

Turning to `N#CC(Br)(Br)C(N)=O`, the outcome was inactive.

For the compound `COC(=O)c1ccccc1N`, the result was inactive.

Regarding `O=C(N[C@H](c1ccccc1)[C@@H]1CN2CCC1CC2)c1c(Cl)ccc(C(F)(F)F)c1Cl`, the compound was called inactive.

Regarding `CN(C)c1ccc(C(=O)c2ccc(N(C)C)cc2)cc1`, the outcome was inactive.

As for `O=C(Oc1ccc(Br)cc1)N1CCN2CCC1CC2`, the call was inactive.

`Cc1cc(N=Nc2ccccc2C)ccc1N`: the concentration at half-maximal activity (AC50) is 21.6 µM (active).

As to `OCCCl`, the result was inactive.

Consider `CC(C)COC(=O)c1ccccc1C(=O)OCC(C)C`, for which the AC50 was 73.4 µM (active).

Consider `Clc1ccc(C(c2ccc(Cl)cc2)C(Cl)(Cl)Cl)cc1`, for which the call was inactive.

`Clc1ccc(Cl)c(Cl)c1`: the outcome was inactive.

Regarding `O=[N+]([O-])C(Br)(CO)CO`, the AC50 is 100 µM (active).

Take `OCCOCCO`: the call was inactive.

For `Nc1ccc(Cc2ccc(N)cc2)cc1`, the call was inactive.

As for `Nc1cc(Cl)cc(C(=O)O)c1Cl`, the result was inactive.

On to `C1=Cc2cccc3cccc1c23`, for which the result was inactive.

In the case of `ClCCOCCCl`, the compound was classed as inactive.

As to `Cc1cccc(N)c1N`, the AC50 is 106 µM (active).

On to `CC(C)(O)c1cnn2c(-c3ccc(F)c(-c4c(F)cccc4C#N)c3)cnc2n1`, for which the AC50 was 2.13 µM (active).

The values above are taken from PubChem BioAssay (EPA / NIEHS).
